Laboratory results as given in PubChem BioAssay (Tox21).
Results filed as inconclusive are left out. A call without a number means that no potency is given here. Unmarked numbers belong to inactive results. Calls of active or inactive are those of the source. Calls come from the whole dose curve; as a rule, active = well fitted cell-killing curve with a large enough effect in the repeat runs; inconclusive = weak or mixed curves, or effect the other way; inactive = flat fitted curve, though single readings scatter.

How the values were obtained:
[1] = cAMP Responsive Elements (CRE) small molecule antagonists, cell-based qHTS assay: qHTS cell viability counter screen (AID 2060913); note: nearly all actives have a fitted effect of over 40% in size
Summary of the method: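 CRE-bla HEK293T cells (2,000/well, 18 h) given compound plus NKH477 0.25 uM final for 3 h at 37C; viability counter-screen by CellTiter-Glo luminescence in same wells after 30 min.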

[2] = cAMP Responsive Elements (CRE) small molecule agonists, cell-based qHTS assay: qHTS cell viability counter screen (AID 2060914); note: nearly all actives have a fitted effect of over 50% in size
Summary of the method: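 Cytotoxicity was measured as ATP luminescence (CellTiter-Glo, 30 min at room temperature) in the same wells as the CRE-bla FRET read-out. HEK293T CRE-bla cells had 3 h compound exposure at 37C/5% CO2.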

Structure (SMILES) | viability change, negative = cytotoxic [1] | activity change, negative = cytotoxicity [2] | Potency [1] | Potency [2]
C/C=C/C(=O)CC | 6.92% [at 18.9 µM] | 7.79% [at 18.9 µM] |  | 
O=C(O)[C@H](O)[C@@H](O)[C@H](O[C@@H]1O[C@H](CO)[C@H](O)[C@H](O)[C@H]1O)[C@H](O)CO |  |  | inactive | inactive
CC(C)(C)C1(CCc2ccc(Cl)cc2)CO1 (stereo unspecified) |  |  | inactive | inactive
CC(C)CCCCCCc1ccc(OCCOCCO)cc1 |  |  | inactive | inactive
Nc1nc2ccc(OC(F)(F)F)cc2s1 |  |  | inactive | inactive
CCCC(CCC)(C(=O)OCC)C(=O)OCC |  |  | inactive | inactive
O=C(O)c1ccccc1S |  |  | inactive | inactive
CCC(C)OC(C)CC (stereo unspecified) |  |  | inactive | inactive
O=C(O)c1ccco1 |  |  | inactive | inactive
CN(C)CC[C@@H](c1ccc(Cl)cc1)c1ccccn1 |  |  | inactive | inactive
N/C(=N\N=C\c1ccc(Cl)cc1)N/N=C/c1ccc(Cl)cc1 |  |  | inactive | inactive
CCCCOCCCC |  |  | inactive | inactive
OC1CCCc2ccccc21 (stereo unspecified) |  |  | inactive | inactive
Clc1cccc(Cl)c1NC1=NCCN1 |  |  | inactive | inactive
Cc1ccc(OC(=O)c2ccccc2O)cc1 |  |  | inactive | inactive
CCO[Si](CCC1CCC2OC2C1)(OCC)OCC (stereo unspecified) |  |  | inactive | inactive
COc1ccc2cc1Oc1ccc(cc1)C[C@H]1c3c(cc4c(c3Oc3cc5c(cc3OC)CCN(C)[C@@H]5C2)OCO4)CCN1C |  |  | inactive | inactive
CC1=CC[C@@H](C(C)(C)O)CC1 |  |  | inactive | inactive
FC(F)(F)c1cccc(Cl)c1 |  |  | inactive | inactive
CC1CC(=O)NN=C1c1ccc(NCC(C)(C)NCC(O)COc2cc(Cl)ccc2C#N)cc1 (stereo unspecified) |  |  | inactive | inactive
CCCCN1CCCC[C@H]1C(=O)Nc1c(C)cccc1C |  |  | inactive | inactive
CCN[C@H]1CN(CCCOC)S(=O)(=O)c2sc(S(N)(=O)=O)cc21 |  |  | inactive | inactive
C/C(=N\O)c1ccc(OCC(=O)N2CCCCC2)cc1 |  |  | inactive | inactive
CC1=NC(C)OC1C (stereo unspecified) |  |  | inactive | inactive

Structure (SMILES) | viability change, negative = cytotoxic [1] | activity change, negative = cytotoxicity [2] | Potency [1] | Potency [2]
N[C@H](Cc1c[nH]c2ccccc12)C(=O)O |  |  | inactive | inactive
OC/C(Br)=C(\Br)CO |  |  | inactive | inactive
CCCCN(CCCC)CCCCCCN(CCCC)CCCC |  |  | inactive | inactive
Nc1cccc(C(F)(F)F)c1 |  |  | inactive | inactive
CCOCCn1c(C2CCN(CCc3ccc(C(C)(C)C(=O)O)cc3)CC2)nc2ccccc21 |  |  | inactive | inactive
CN(C)CCN(Cc1ccsc1)c1ccccn1 |  |  | inactive | inactive
O=C1CC2(CCCC2)CC(=O)N1CCCCN1CCN(c2ncccn2)CC1 |  |  | inactive | inactive
CCCCCCOc1ccc(O)cc1 |  |  | inactive | inactive
C=C1C[C@@]23CC[C@H]4[C@@](C)(CCC[C@@]4(C)C(=O)O[C@@H]4O[C@H](CO)[C@@H](O)[C@H](O)[C@H]4O)[C@@H]2CC[C@]1(O[C@@H]1O[C@H](CO)[C@@H](O)[C@H](O[C@@H]2O[C@H](CO)[C@@H](O)[C@H](O)[C@H]2O)[C@H]1O[C@@H]1O[C@H](CO)[C@@H](O)[C@H](O)[C@H]1O)C3 |  |  | inactive | inactive
CCOCC(C)O (stereo unspecified) |  |  | inactive | inactive
CC1(C)Cc2cccc(N)c2O1 |  |  | inactive | inactive
CCCCCCC(O)CO (stereo unspecified) |  |  | inactive | inactive
CC(O)c1ccccc1 (stereo unspecified) |  |  | inactive | inactive
CO/N=C(/C(=O)N[C@@H]1C(=O)N2C(C(=O)O)=C(COC(N)=O)CS[C@H]12)c1ccco1 |  |  | inactive | inactive
CCCCCCCCc1ccc(Nc2ccc(CCCCCCCC)cc2)cc1 |  |  | inactive | inactive
CC(C)(N)CO |  |  | inactive | inactive
C=CCOC(=O)CCCCCCCC |  |  | inactive | inactive
O=C(c1ccc(OCCN2CCCCC2)cc1)c1c(-c2ccc(O)cc2)sc2cc(O)ccc12 |  |  | inactive | inactive
N[C@H](C(=O)O)[C@@H](O)c1ccc(O)c(O)c1 |  |  | inactive | inactive
COC(C)(C)CCCC(C)CC=O (stereo unspecified) |  |  | inactive | inactive
CCCCCCCCCCCCOCCOS(=O)(=O)O |  |  | inactive | inactive
CCCCC(=O)O[C@]1(C(=O)CO)[C@@H](C)C[C@H]2[C@@H]3CCC4=CC(=O)C=C[C@]4(C)[C@@]3(F)[C@@H](O)C[C@@]21C |  |  | inactive | inactive
CC(=O)CC(=O)Nc1ccc(C)cc1C |  |  | inactive | inactive
CCCOc1ccc(S(=O)(=O)N2CCN(CC)CC2)cc1-c1nc2c(CC)n(Cc3ccccn3)nc2c(=O)[nH]1 |  |  | inactive | inactive
